Consider six molecules from PubChem BioAssay (Tox21).

SMILES strings stand for the structures. Values without a mark were called inactive. Inconclusive results are not listed. Activity calls are given as the source filed them. Unless noted, calls follow the shape of the full dose curve.

The nature of test [1]: Nuclear factor erythroid 2-related factor 2/antioxidant responsive element (Nrf2/ARE) small molecule agonists: qHTS cell viability counter screen in human keratinocytes (AID 1919968; active = well fitted curve in the direction sought with a large enough effect in the repeat runs; an effect the other way counts as inactive or inconclusive; also: nearly all actives have a fitted effect of over 55% in size; also: potency is read from the fitted curve at half-maximal effect). In short, it runs like this:
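After a 5 h attachment period, ARE-reporter keratinocytes were dosed with compounds in DMSO and then cultured 23 h at 37 C. Cell viability came from CellTiter-Fluor signal read after a further 1 h.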
A general note: qHTS replaces the single test concentration by a dilution series.

For test [2], the target named is Gonadotropin-releasing hormone receptor (Homo sapiens) (UniProt P30968). Nature of the test: Human gonadotropin-releasing hormone receptor (GnRHR) small molecule agonists, calcium flux assay in GnRHR-HEK293 cells (AID 1920063). Also: nearly all actives have a fitted effect of over 35% in size. In short, it runs like this: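 We seeded human GnRHR-expressing HEK293 cells for 18 hours, loaded them with calcium dye for an hour at 37 C, added test compounds, and recorded fluorescence intensity kinetically for three minutes.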
For orientation: Calcium flux is commonly read through the fluorescence of an indicator in the cells.

For test [3], the target named is KiSS-1 receptor (Homo sapiens) (UniProt Q969F8). Nature of the test: Human kisspeptin (KISS1R) small molecule agonists, calcium flux assay in KISS1R-HEK293 cells (AID 1920064; active = well fitted curve in the direction sought with a large enough effect in the repeat runs; an effect the other way counts as inactive or inconclusive). In short, it runs like this:
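Kinetic calcium assay, 1 s sampling over 3 min at Ex/Em 480/540, in HEK293 cells engineered with human KISS1R; compounds delivered in DMSO after 1 h dye loading.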

The nature of test [4]: G protein-coupled receptor (GPCR) small molecule agonists, calcium flux assay: HEK293 wild type cell line counter screen (AID 1920065). In short, it runs like this: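 Calcium-sensitive dye, loaded 1 h at 37 C into cells cultured 18 h, reports compound-evoked calcium release as fluorescence (Ex/Em 480/540), measured over 3 min. Agonist mode; 15-point titrations, triplicate.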

Test [5] in a line: p53 small molecule agonists, cell-based qHTS assay with rat liver microsomes (AID 1963578). In a few lines: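 With rat liver microsomes and NADPH present (0.5 mg/mL final each), p53RE-bla cells are treated with compound for 16 h at 37 C. LiveBLAzer detection mixture is then applied for 2 h at room temperature in the dark.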
A short description of test [6]: p53 small molecule agonists, cell-based qHTS assay with human liver microsomes: qHTS cell viability counter screen (AID 1963579). Also: nearly all actives have a fitted effect of over 45% in size. Also: potency is read from the fitted curve at half-maximal effect. In short, it runs like this: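 In this multiplexed counter screen, the reporter plates were subsequently treated with CellTiter-Glo so that cell viability, reflected by luminescence, could be recorded for p53RE-bla cells dosed 16 h with compounds under microsomal activation (HLM and NADPH).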

Test [7] can be described thus: p53 small molecule agonists, cell-based qHTS assay with rat liver microsomes: qHTS cell viability counter screen (AID 1963580). Also: nearly all actives have a fitted effect of over 45% in size. In a few lines:
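p53RE-bla HCT-116 cells (4,000/well) rested 5 h at 37 C, then given Tox21 compounds in DMSO with rat liver microsomes (0.5 mg/mL final) plus NADPH (0.5 mg/mL final) for 16 h at 37 C. Viability read by CellTiter-Glo luminescence after 30 min at room temperature.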

A short description of test [8]: p53 small molecule agonists, cell-based qHTS assay: qHTS cell viability counter screen (AID 1963581). Also: nearly all actives have a fitted effect of over 45% in size. In short, it runs like this: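 Following 5 h attachment, HCT-116 p53RE-bla cells took up compound for 16 h at 37 C; the reporter was read with B/G FRET substrate (2 h RT), and viability then via CellTiter-Glo ATP luminescence.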
The target of test [9] is 5-hydroxytryptamine receptor 2A (Homo sapiens) (UniProt P28223). Kind of test: 5-hydroxytryptamine receptor 2A (HTR2A) small molecule antagonists, cell-based qHTS assay (AID 1963586). Also: nearly all actives have a fitted effect of over 45% in size. In short, it runs like this: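 Antagonist-mode intracellular calcium assay: DOI (4 nM) added after 5 min compound pre-incubation at room temperature to dye-loaded HTR2A-CHO cells. Fluorescence followed for 3 min, sampled every second.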

In test [10] the target is Muscarinic acetylcholine receptor M1 (Homo sapiens) (UniProt P11229). Kind of test: Cholinergic receptor muscarinic 1 (CHRM1) small molecule antagonists, cell-based qHTS assay (AID 1963588). Also: nearly all actives have a fitted effect of over 40% in size. In a few lines:
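CHRM1-CHO calcium-flux assay, antagonist mode. Cells were seeded 18 h, dye-loaded 1 h at 37 C and given compound for 5 min at RT, then acetylcholine was added at 50nM. FDSS fluorescence was read 3 min; 15 concentrations, three runs.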

Test [11] shares this target. Nature of the test: Cholinergic receptor muscarinic 1 (CHRM1) small molecule agonists, cell-based qHTS assay (AID 1963589). Also: nearly all actives have a fitted effect of over 35% in size. In a few lines:
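Measures agonist-induced intracellular calcium rise. Stable human CHRM1 CHO line, 1 h dye load at 37 C, compounds from DMSO, kinetic fluorescence read.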

In test [12] the target is Beta-2 adrenergic receptor (Homo sapiens) (UniProt P07550). Nature of the test: Adrenergic beta2 receptor (ADRB2) small molecule antagonists, cell-based qHTS assay (AID 1963592). Also: series mostly up to about 92 µM; nearly all actives have a fitted effect of over 50% in size. In a few lines: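 Cells (CHO, stable ADRB2 overexpression) incubated 18-20hr at 37C; compounds added from DMSO; agonist mix (1nM isoproterenol, 100uM IBMX, 25uM Ro-20-1724) added; 0.5hr RT; d2-cAMP and anti-cAMP-cryptate added; 1hr RT; 665/615 nm read.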

Test [13] has as its target D(2) dopamine receptor (Homo sapiens) (UniProt P14416). Nature of the test: Dopamine D2 receptor (DRD2) small molecule antagonists, cell-based qHTS assay (AID 1963595; active = well fitted inhibition curve with a large enough effect in the signal ratio in the repeat runs, with a control signal flat; the % refers to the signal ratio). In a few lines: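 HEK293 cells stably expressing DRD2, preincubated with 0.1 mM Ro20-1724 and compounds 10 min, were stimulated with 200 nM NKH477 plus 12 nM quinpirole for 30 min at room temperature; cAMP measured by HTRF (665/620 nm).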

Test [14] deals with 5-hydroxytryptamine receptor 2A (Homo sapiens) (UniProt P28223). Kind of test: 5-hydroxytryptamine receptor 2A (HTR2A) small molecule agonists, cell-based qHTS assay (AID 1963587). Also: nearly all actives have a fitted effect of over 30% in size. In short, it runs like this:
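HTR2A-CHO cells, plated 18 h at 37 C/5% CO2, dye-loaded 1 h at 37 C; compounds in DMSO added by pin tool (agonist mode). Intracellular calcium flux read as kinetic fluorescence on FDSS over 2 min at 1 s intervals.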

Test [15] in a line: cAMP Responsive Elements (CRE) small molecule agonists, cell-based qHTS assay (AID 1963590). In short, it runs like this:
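A CRE-responsive beta-lactamase reporter in HEK 293T cells was used. Treatment ran 3 h at 37 C; detection used LiveBLAzer B/G FRET substrate for 2 h at room temperature.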

Test [16] in a line: cAMP Responsive Elements (CRE) small molecule antagonists, cell-based qHTS assay (AID 1963591; active = well fitted inhibition curve with a large enough effect in the signal ratio in the repeat runs, not every such curve was filed as active; the % refers to the signal ratio; also: potency is read from the fitted curve at half-maximal effect). In a few lines: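 HEK293T cells carrying a CRE-driven beta-lactamase reporter receive compound and NKH477 (0.25 uM final) for 3 h. Fluorescence from LiveBLAzer B/G FRET substrate is read after 2 h at room temperature.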
In test [17] the target is D(2) dopamine receptor (Homo sapiens) (UniProt P14416). Kind of test: Dopamine D2 receptor (DRD2) small molecule agonists, cell-based qHTS assay (AID 1963594). Also: nearly all actives have a fitted effect of over 35% in size. In short, it runs like this:
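HEK293 cells stably expressing DRD2 were cultured 24 h at 37 C, then given Ro20-1724 (0.1 mM final) and compounds for 10 min at room temperature. NKH477 (200nM) was then added for 30 min. cAMP was read by HTRF.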

The nature of test [18]: p53 small molecule agonists, cell-based qHTS assay (AID 1963582; active = well fitted activation curve with a large enough effect in the signal ratio in the repeat runs, not every such curve was filed as active; the % refers to the signal ratio). In short, it runs like this: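 In this cell-based concentration-response screen, a p53 response element drives beta-lactamase; cells received DMSO-borne compounds after 5 h culture and were incubated a further 16 h before FRET substrate development.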
The target of test [19] is Beta-2 adrenergic receptor (Homo sapiens) (UniProt P07550). Kind of test: Adrenergic beta2 receptor (ADRB2) small molecule agonists, cell-based qHTS assay (AID 1963593).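 Also: CHO cells stably overexpressing human ADRB2.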 In short, it runs like this:
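CHO cells stably over-expressing ADRB2 were plated overnight at 37C, then dosed with compounds plus a stimulation mix containing 100uM IBMX and 25uM Ro-20-1724 for 0.5hr at room temperature. cAMP was measured by HTRF competition, 1hr.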

Test [20] in a line: p53 small molecule agonists, cell-based qHTS assay with human liver microsomes (AID 1963577).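 Also: p53 response element beta-lactamase reporter cells with liver microsomes plus NADPH.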 In a few lines: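 16 h, 37 C exposure of p53RE-bla cells to compounds with human liver microsomes and NADPH (0.5 mg/mL final each); detection via LiveBLAzer mixture, 2 h dark at room temperature.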
% is scaled to controls: 0 for no effect and ±100 for the full control effect.

D(2) dopamine receptor (Homo sapiens), sequence (P14416 whole entry, looked up): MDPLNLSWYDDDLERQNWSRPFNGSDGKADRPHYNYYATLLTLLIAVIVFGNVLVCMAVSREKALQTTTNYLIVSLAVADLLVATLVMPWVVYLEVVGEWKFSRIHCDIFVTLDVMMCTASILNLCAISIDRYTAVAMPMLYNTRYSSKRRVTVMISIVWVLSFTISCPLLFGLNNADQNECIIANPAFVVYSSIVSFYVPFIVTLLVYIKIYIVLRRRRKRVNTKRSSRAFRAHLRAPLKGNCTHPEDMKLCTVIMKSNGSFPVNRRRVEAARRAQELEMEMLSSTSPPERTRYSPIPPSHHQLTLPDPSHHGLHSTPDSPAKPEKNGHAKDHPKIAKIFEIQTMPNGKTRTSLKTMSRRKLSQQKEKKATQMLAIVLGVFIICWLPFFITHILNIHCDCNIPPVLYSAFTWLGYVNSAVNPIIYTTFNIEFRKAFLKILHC
Gonadotropin-releasing hormone receptor (Homo sapiens), sequence (P30968 whole entry, looked up): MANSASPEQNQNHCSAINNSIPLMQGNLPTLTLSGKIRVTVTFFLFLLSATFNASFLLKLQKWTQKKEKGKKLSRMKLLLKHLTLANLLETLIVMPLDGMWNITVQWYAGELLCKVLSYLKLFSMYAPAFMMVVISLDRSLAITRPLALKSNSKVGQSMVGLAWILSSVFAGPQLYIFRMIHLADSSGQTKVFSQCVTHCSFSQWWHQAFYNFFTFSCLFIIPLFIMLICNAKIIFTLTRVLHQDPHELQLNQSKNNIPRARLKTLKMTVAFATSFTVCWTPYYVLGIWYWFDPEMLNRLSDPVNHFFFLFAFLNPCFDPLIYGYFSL
Beta-2 adrenergic receptor (Homo sapiens), sequence (P07550 whole entry, looked up): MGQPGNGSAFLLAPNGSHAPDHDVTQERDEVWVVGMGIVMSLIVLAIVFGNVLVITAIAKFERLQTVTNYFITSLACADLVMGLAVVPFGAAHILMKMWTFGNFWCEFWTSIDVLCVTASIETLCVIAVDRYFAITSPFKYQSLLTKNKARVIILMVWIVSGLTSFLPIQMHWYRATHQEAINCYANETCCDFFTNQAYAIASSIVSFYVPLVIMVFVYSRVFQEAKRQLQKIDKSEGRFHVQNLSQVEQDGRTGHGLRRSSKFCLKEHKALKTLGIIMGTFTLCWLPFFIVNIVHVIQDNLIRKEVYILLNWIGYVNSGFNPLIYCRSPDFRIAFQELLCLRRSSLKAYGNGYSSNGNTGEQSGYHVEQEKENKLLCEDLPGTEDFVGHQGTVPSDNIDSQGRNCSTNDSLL
KiSS-1 receptor (Homo sapiens), sequence (Q969F8 whole entry, looked up): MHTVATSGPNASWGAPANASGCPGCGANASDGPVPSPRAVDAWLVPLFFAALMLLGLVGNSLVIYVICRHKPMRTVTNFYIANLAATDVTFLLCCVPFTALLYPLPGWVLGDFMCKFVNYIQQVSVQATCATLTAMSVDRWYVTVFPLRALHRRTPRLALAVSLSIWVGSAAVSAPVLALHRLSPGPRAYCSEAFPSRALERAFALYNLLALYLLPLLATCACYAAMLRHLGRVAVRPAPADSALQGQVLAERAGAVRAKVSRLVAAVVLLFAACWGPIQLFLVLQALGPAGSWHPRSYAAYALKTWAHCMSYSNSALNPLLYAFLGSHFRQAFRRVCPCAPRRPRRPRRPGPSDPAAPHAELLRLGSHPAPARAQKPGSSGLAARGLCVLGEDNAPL
Muscarinic acetylcholine receptor M1 (Homo sapiens), sequence (P11229 whole entry, looked up): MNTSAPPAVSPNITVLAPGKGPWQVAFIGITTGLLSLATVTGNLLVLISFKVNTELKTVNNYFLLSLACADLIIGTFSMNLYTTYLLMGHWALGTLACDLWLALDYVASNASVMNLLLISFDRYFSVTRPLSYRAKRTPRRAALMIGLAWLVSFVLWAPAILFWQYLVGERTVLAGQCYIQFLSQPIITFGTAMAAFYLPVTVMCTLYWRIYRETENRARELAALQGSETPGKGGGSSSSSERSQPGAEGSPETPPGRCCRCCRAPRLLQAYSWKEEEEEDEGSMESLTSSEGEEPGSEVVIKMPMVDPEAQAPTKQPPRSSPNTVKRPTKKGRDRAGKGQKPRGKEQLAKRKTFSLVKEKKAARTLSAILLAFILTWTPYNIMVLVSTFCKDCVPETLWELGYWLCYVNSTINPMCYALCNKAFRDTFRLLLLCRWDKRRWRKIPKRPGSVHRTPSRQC
5-hydroxytryptamine receptor 2A (Homo sapiens), sequence (P28223 whole entry, looked up): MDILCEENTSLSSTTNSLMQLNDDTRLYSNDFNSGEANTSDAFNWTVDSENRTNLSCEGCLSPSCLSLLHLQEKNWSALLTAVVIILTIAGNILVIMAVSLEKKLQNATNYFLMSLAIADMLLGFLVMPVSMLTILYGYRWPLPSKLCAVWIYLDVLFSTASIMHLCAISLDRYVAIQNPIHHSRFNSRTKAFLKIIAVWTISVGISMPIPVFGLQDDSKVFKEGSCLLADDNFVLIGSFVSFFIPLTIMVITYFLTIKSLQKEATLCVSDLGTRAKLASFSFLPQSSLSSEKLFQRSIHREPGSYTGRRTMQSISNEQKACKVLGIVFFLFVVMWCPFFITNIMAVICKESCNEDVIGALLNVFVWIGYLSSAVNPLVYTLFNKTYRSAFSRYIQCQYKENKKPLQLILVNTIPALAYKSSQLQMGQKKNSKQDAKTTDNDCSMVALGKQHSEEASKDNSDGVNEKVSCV

Regarding `Cc1oc(-c2ccccc2)nc1CCOc1cccc2c1ccn2CCC(=O)O`, the Potency entry in test [1], in test [2], in test [3], in test [4], in test [5] and in test [6] was “inactive” throughout. Besides, the Potency entry in test [7], in test [8], in test [9], in test [10], in [11] and in test [12] was “inactive” in each case. For the same molecule, the Potency entry in test [13] was “inactive”.
Consider `O=C(C(=O)c1ccc(Br)cc1)c1ccc(Br)cc1`, for which the activity change, negative = cytotoxicity in test [1] was -1.93% [at 19 µM]; in test [6], -13.3% [at 13.5 µM]; in test [8] it was -2.62% [at 13.5 µM]. Moreover, in [2], the activity change is 0.0439% [at 11.8 µM, hits give high values]. Besides, the activation was 0.431% [at 15.8 µM] in test [3]; -0.382% [at 11.8 µM] in test [4]; -6.75% [at 13.6 µM] in [5]; 2.38% [at 15.9 µM] in [14]; -0.452% [at 15.8 µM] in test [11]; -0.367% [at 19 µM] in test [15]. In addition, the activation in test [17] was -0.026% [at 19 µM]. The values for the activity, negative = inhibition in test [9] and in [10] were 10.2% [at 12.7 µM] and 5.04% [at 12.6 µM], respectively. The activity change, negative = inhibition in test [16] was -9.38% [at 18.9 µM].
With `O=C(Nc1ccc(C(=O)O)c(O)c1)c1ccccc1`, the Potency result in [1], in test [2], in test [3], in test [4], in test [5] and in test [6] was “inactive” throughout. For the same molecule, the Potency result in [7], in test [8], in test [18], in test [14], in [10] and in [15] was “inactive” throughout. The Potency result in test [16], in test [12], in test [19], in test [17] and in [13] was “inactive” throughout.
Turning to `CCNc1nc(NC(C)CC)nc(OC)n1` (configuration not stated), the Potency entry in test [1], in test [2], in [3], in test [4], in test [20] and in [7] was “inactive” each time. Also, the Potency entry in [8], in test [18], in test [9], in [14], in [10] and in [11] was “inactive” in each case. Further, the Potency entry in test [15], in test [12], in test [19], in [17] and in [13] was “inactive” each time.
As to `CCCCCCCCCCC[C@@H](C[C@@H]1OC(=O)[C@H]1CCCCCC)OC(=O)[C@H](CC(C)C)NC=O`, the Potency entry in test [1], in test [2], in test [3], in test [4], in test [5] and in test [7] was “inactive” throughout. Also, the Potency result in test [8], in test [18], in test [9], in test [14], in test [11] and in test [15] was “inactive” in each case. In addition, the Potency entry in test [16], in test [12], in test [17] and in [13] was “inactive” each time.
As to `Oc1ccc(C2(c3ccc(O)c(C4CCCCC4)c3)CCCCC2)cc1C1CCCCC1`, the Potency in test [1] was 12.2 µM (active); in test [6] it was 20.4 µM (active); in test [16], 21.7 µM (active). The Potency result in test [2], in test [3], in test [4], in [20], in [7] and in [9] was “inactive” in each case. Further, the Potency entry in test [14], in [10], in test [11], in test [12], in test [17] and in test [13] was “inactive” each time.
